Test results reported in PubChem BioAssay AID602123 (The Scripps Research Institute Molecular Screening Center, 2011).
Among all 360,000 compounds or so, about 1,500 (0.42%) were called active. The sample as a whole holds a higher share of actives than the screen did. Unmarked numbers belong to inactive results. No stated cut-off is given here; in the data, active means inhibition above about 13% (passing the limit was not always enough); inactive means the rest.

Target: Lon protease (Escherichia coli (strain K12)) (UniProt P0A9M0)
Assay: E. coli eLon protease inhibition – biochemical, fluorescence polarization, primary screen (AID 602123);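 further: 0% = enzyme with probe and DMSO and 100% = no enzyme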
Details: purified E. coli Lon protease, at 7.94 µM, stronger effect = higher value

Lon protease (Escherichia coli (strain K12)), sequence (P0A9M0 whole entry, looked up): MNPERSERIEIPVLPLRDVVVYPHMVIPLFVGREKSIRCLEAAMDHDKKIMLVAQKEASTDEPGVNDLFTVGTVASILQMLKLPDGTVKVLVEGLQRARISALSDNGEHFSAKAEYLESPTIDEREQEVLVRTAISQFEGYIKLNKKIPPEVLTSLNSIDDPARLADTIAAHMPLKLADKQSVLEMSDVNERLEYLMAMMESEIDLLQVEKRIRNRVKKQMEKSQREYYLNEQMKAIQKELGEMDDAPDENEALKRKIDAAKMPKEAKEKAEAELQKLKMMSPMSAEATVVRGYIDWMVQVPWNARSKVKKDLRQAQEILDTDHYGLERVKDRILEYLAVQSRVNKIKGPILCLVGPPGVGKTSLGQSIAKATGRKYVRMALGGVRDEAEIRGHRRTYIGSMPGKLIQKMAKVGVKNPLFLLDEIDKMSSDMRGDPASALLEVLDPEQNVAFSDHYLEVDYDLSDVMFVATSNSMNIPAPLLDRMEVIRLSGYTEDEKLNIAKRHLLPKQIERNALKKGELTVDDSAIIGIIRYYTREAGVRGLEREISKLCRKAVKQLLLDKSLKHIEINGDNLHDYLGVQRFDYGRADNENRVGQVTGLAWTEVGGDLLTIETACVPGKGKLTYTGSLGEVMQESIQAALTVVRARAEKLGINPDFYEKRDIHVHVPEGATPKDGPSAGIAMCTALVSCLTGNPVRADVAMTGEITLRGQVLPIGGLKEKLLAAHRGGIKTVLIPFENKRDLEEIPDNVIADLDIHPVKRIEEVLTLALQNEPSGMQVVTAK

**Q.** Which inhibition does the source give for `C=CCN1CCN(C(=O)CCCc2ccccc2)CC1` here?
**A.** -7.13%

**Q.** `COc1cc(C(=O)Nc2ncccc2C)ccc1OCC(=O)N1CCOCC1` was tested. Which inhibition did it give?
**A.** -2.64%

**Q.** `CCN(CC(=O)NC1CCS(=O)(=O)C1)c1nc(-c2cccnc2)nc2ccccc12` (stereo not drawn) was tested. Which inhibition did it give?
**A.** -4.31%

**Q.** How did the inhibition turn out when `OCCC1CN(Cc2cccc(O)c2)CCN1CCc1ccccc1` (stereo not drawn) was run?
**A.** -2.49%

**Q.** `COc1ccc(N2CCN(S(=O)(=O)CCNC(=O)C34CC5CC(CC(C5)C3)C4)CC2)cc1` was tested. Which inhibition did it give?
**A.** -6.65%

**Q.** Which inhibition does the source give for `Cc1ccc(CCNC(=O)c2ccc3nc4ccccc4c(=O)n3c2)cc1` here?
**A.** 4.65%

**Q.** How did the inhibition turn out when `O=S(=O)(N1CCOCC1)N1CCN(c2ccccc2F)CC1` was run?
**A.** 3.92%

**Q.** For `CCN1CC=C2C(C#N)=C(N)C(C#N)(C#N)[C@H](c3ccoc3)[C@H]2C1`, which inhibition is on record?
**A.** 120% (active)

**Q.** Which inhibition does the source give for `CCNc1nc(N)nc(-c2cc(Cl)ccc2OC)n1` here?
**A.** -13.4%

**Q.** For `CN(C)c1ccc(Nc2c3c4c(cccc4n(C)c2=O)C(=O)c2ccccc2-3)cc1`, which inhibition is on record?
**A.** 48.2% (active)

**Q.** How did the inhibition turn out when `C/C(CC(=O)Nc1ccc(Cl)cc1)=N\NC(=O)C(=O)NCCO` was run?
**A.** -5.9%

**Q.** `CN(C(=O)COC(=O)Cn1cnc2c1c(=O)n(C)c(=O)n2C)C1(C#N)CCCCC1` was tested. Which inhibition did it give?
**A.** -2.86%

**Q.** For `CCOC(=O)C(=CNNc1ccsc1C(=O)OC)C(=O)OCC`, which inhibition is on record?
**A.** -2.58%

**Q.** Which inhibition does the source give for `COc1ccc(NC(=O)CC(NC(C)c2ccccc2)C(=O)O)cc1` (stereo not drawn) here?
**A.** 1.2%

**Q.** Which inhibition does the source give for `COc1ccccc1Oc1ccc(N2CC(C(=O)OCC(=O)c3ccc(F)cc3)CC2=O)cc1` (stereo not drawn) here?
**A.** 2.52%

**Q.** For `NC(=O)c1nnsc1-c1ccc(-c2snnc2C(N)=O)cc1`, which inhibition is on record?
**A.** 1.17%

**Q.** Which inhibition does the source give for `C/C(CC(O)(/C=N/O)c1ccccc1)=N\O` (stereo not drawn) here?
**A.** -3.3%

**Q.** With `O=C(NCc1ccco1)c1cnn2c(C(F)(F)F)cc(-c3ccco3)nc12` as the compound, how does the inhibition read?
**A.** -0.62%

**Q.** With `COCCCn1c(C(=O)NC2CCCCC2)cc2c(=O)n3cccc(C)c3nc21` as the compound, how does the inhibition read?
**A.** -13.7%

**Q.** For `Cc1cc2c(cc1C)[n+](C)cn2CC(O)COCC1CC=CCC1` (stereo not drawn), which inhibition is on record?
**A.** 4.81%

**Q.** Which inhibition does the source give for `Cc1ccc(SCC(=O)Nc2nncs2)cc1` here?
**A.** 6.67%

**Q.** `O=C(COC(=O)c1ccccc1C(=O)N1CCN(c2ccccc2)CC1)NCc1ccccc1` was tested. Which inhibition did it give?
**A.** 23% (active)

**Q.** How did the inhibition turn out when `CCCn1nc(C(=O)OCc2nc(N)nc(Nc3ccccc3C)n2)c2ccccc2c1=O` was run?
**A.** -13.7%

**Q.** With `Cc1ccccc1S(=O)(=O)NC(=O)C1(C)CCN1C(=O)C1(c2ccccc2)CCCC1` (stereo not drawn) as the compound, how does the inhibition read?
**A.** -3.92%

**Q.** `COc1ccc(C2=CC(c3cccc(OC)c3)n3nnnc3N2)cc1` (stereo not drawn) was tested. Which inhibition did it give?
**A.** 16.1% (active)

**Q.** With `COc1ccc(C(=O)NCc2nnc(SCC(=O)NC3=NCCS3)n2C)cc1` as the compound, how does the inhibition read?
**A.** 1.04%

**Q.** Which inhibition does the source give for `COCCNC(=O)CN(Cc1ccco1)C(=O)CCC(=O)Nc1nccs1` here?
**A.** -1.88%

**Q.** With `CCCN1C(=O)C(NC(C)=O)c2cc(OC)ccc21` (stereo not drawn) as the compound, how does the inhibition read?
**A.** 16.3% (active)

**Q.** With `COc1ccc(-c2csc(C(O)c3cccc(Cl)c3)n2)cn1` (stereo not drawn) as the compound, how does the inhibition read?
**A.** -11.3%

**Q.** How did the inhibition turn out when `O=C(Cc1ccc(S(=O)(=O)N2CCCC2)s1)NC1CCCCCC1` was run?
**A.** -1.79%

**Q.** `CCOCCCNS(=O)(=O)Cc1ccccc1` was tested. Which inhibition did it give?
**A.** 5.68%

**Q.** How did the inhibition turn out when `CC1CC(=S)Nc2ccccc2N1Cc1ccccc1` (stereo not drawn) was run?
**A.** 6.5%

**Q.** How did the inhibition turn out when `COCCN(C(=O)c1ccccc1F)c1c(N)n(Cc2ccccc2)c(=O)[nH]c1=O` was run?
**A.** 2.64%

**Q.** How did the inhibition turn out when `CC1(C)C(c2cccs2)=[N+]([O-])C2(CCCCC2=O)N1O` (stereo not drawn) was run?
**A.** -3.06%

**Q.** `Cc1ccc2cccc(S(=O)(=O)N3CCN(c4ccccc4F)CC3)c2n1` was tested. Which inhibition did it give?
**A.** 1.99%

**Q.** With `C/C(=N\NC(=O)NC1CCCCC1)c1ccc(OC(F)F)cc1OC(F)F` as the compound, how does the inhibition read?
**A.** -5.36%

**Q.** Which inhibition does the source give for `O=C1C2C3C=CC(C4CC34)C2C(=O)N1/N=C/c1ccc(-c2ccccc2[N+](=O)[O-])o1` (stereo not drawn) here?
**A.** 15.8% (active)

**Q.** `COc1ccc(C(=O)NCc2nnc(SCCOc3ccccc3)n2C)cc1` was tested. Which inhibition did it give?
**A.** 19.3% (active)

**Q.** With `CCCOn1c(-n2nc(C)cc2C)nc2ccccc2c1=O` as the compound, how does the inhibition read?
**A.** -4.29%

**Q.** `O=C(OCCOc1ccccc1Cl)c1cc(S(=O)(=O)N2CCCCC2)ccc1N1CCOCC1` was tested. Which inhibition did it give?
**A.** -5.06%

**Q.** `COc1ccccc1-c1cc2nc(NCc3cccc(Cl)c3)ccn2n1` was tested. Which inhibition did it give?
**A.** 19.1% (active)

**Q.** Which inhibition does the source give for `Oc1ccc(N=Cc2sc3ccccc3c2Cl)cc1` here?
**A.** 32.3% (active)

**Q.** How did the inhibition turn out when `COc1cccc(NC(=O)N2C3CCCC2CC(NC(C)=O)C3)c1` (stereo not drawn) was run?
**A.** -2.6%

**Q.** For `Cc1cccn2c(=O)c3cc(C#N)c(=O)n(CCCN4CCOCC4)c3nc12`, which inhibition is on record?
**A.** -13.8%

**Q.** How did the inhibition turn out when `CN1CCN(S(=O)(=O)c2ccc(N3CCN(S(=O)(=O)c4cccs4)CC3)nc2)CC1` was run?
**A.** -1.23%

**Q.** `CCS(=O)(=O)n1nc(-c2ccccc2)nc1SCc1ccccc1` was tested. Which inhibition did it give?
**A.** 0.39%

**Q.** `CC(C)Oc1ccccc1C(=O)NC(CO)C(=O)O` (stereo not drawn) was tested. Which inhibition did it give?
**A.** -0.19%

**Q.** How did the inhibition turn out when `Cc1cc2nc3c(=O)n(Cc4ccccc4)c(=O)[nH]c3nc2cc1N` was run?
**A.** 182% (active)

**Q.** Which inhibition does the source give for `CC(C)(C)NC(=O)NC(=O)COC(=O)C1c2ccccc2Oc2ccccc21` here?
**A.** 7.11%

**Q.** Which inhibition does the source give for `COCCCNC(=S)NC(=O)c1ccc([N+](=O)[O-])cc1` here?
**A.** -1.2%

**Q.** With `Cc1ccc(-c2nc3c(C)cc(Br)cn3c2Cc2ccccc2)cc1` as the compound, how does the inhibition read?
**A.** -0.26%

**Q.** `COCC(C)NC(=O)CSc1nc2nn(-c3ccccc3)c(=O)c-2c2n1CCCCC2` (stereo not drawn) was tested. Which inhibition did it give?
**A.** 8.05%

**Q.** Which inhibition does the source give for `COc1ccc(NC(=O)CN2C(=O)COc3ccc(S(=O)(=O)N4CCOCC4)cc32)c(OC)c1` here?
**A.** -3.19%

**Q.** With `Cc1cc(Br)ccc1NC(=O)CN(C)C(=O)CN1C(=O)NC2(CCCC2)C1=O` as the compound, how does the inhibition read?
**A.** -8.08%

**Q.** `O=C(CCCn1c(=O)c2sccc2n(CC(=O)NCC2CCCO2)c1=O)NCc1ccco1` (stereo not drawn) was tested. Which inhibition did it give?
**A.** -1.12%

**Q.** With `CCN(CC)CCCNC(=O)c1cn(C)c2ccc(S(=O)(=O)N(C)C3CCCCC3)cc2c1=O` as the compound, how does the inhibition read?
**A.** 21.3% (active)

**Q.** `CCS(=O)(=O)N1CCCC(C(=O)NCCCN(C)Cc2ccccc2)C1` (stereo not drawn) was tested. Which inhibition did it give?
**A.** 0.57%

**Q.** With `CC1CC(C)CN(C(=O)COC(=O)c2ccc3ncsc3c2)C1` (stereo not drawn) as the compound, how does the inhibition read?
**A.** 0.01%

**Q.** Which inhibition does the source give for `COc1ccc2oc(C(=O)NCC(Cc3ccccc3)N(C)C)c(C)c2c1` (stereo not drawn) here?
**A.** 1.71%

**Q.** Which inhibition does the source give for `CCn1cc(C(=O)NCCCN2CCCCCC2)c(=O)c2cc(S(=O)(=O)N3CCc4ccccc4C3)ccc21` here?
**A.** 1.65%

**Q.** With `Cc1nn(C)c(C)c1CN(C(=O)CCc1nnc(Cc2c[nH]c3ccccc23)o1)C(C)C` as the compound, how does the inhibition read?
**A.** 12.7%

**Q.** How did the inhibition turn out when `O=C(CN1CCCSc2ccccc21)N1CCN(S(=O)(=O)c2cccc(F)c2)CC1` was run?
**A.** 19.9% (active)

**Q.** `O=C1c2ccccc2C(=O)c2c1cccc2N1CCN(CCO)CC1` was tested. Which inhibition did it give?
**A.** 17.6% (active)
